Holding throughout (assay): glycan array binding signal (z-score within array); higher = stronger binding
Common to all, as to details: glycan notation: IUPAC condensed, linker removed

Experiment [1] relates to GlcNAc(b1-2)[GlcNAc(b1-6)]Man(a1-6)[GlcNAc(b1-2)Man(a1-3)]Man(b1-4)GlcNAc(b1-4)GlcNAc. The procedure, abridged: (§1)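 Columns mapping to the same glycan were averaged after glycan names were converted to IUPAC-condensed notation. The data come from 3228 arrays in the Consortium for Functional Glycomics database, limited to those with an available protein sequence. Binding is reported as a within-array Z-score averaged across arrays of one protein sequence and across linkers.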

The test system of experiment [2] is GlcNAc(b1-3)[GlcNAc(b1-6)]Gal(b1-4)GlcNAc. The procedure, abridged: as §1
Experiment [3] relates to GlcNAc(b1-2)[GlcNAc(b1-6)]Man(a1-6)[GlcNAc(b1-2)Man(a1-3)]Man(b1-4)GlcNAc(b1-4)[Fuc(a1-6)]GlcNAc. An outline of the steps: as §1
The test system of experiment [4] is GlcNAc(b1-3)Gal(b1-4)GlcNAc(b1-2)[GlcNAc(b1-3)Gal(b1-4)GlcNAc(b1-6)]Man(a1-6)[GlcNAc(b1-3)Gal(b1-4)GlcNAc(b1-2)Man(a1-3)]Man(b1-4)GlcNAc(b1-4)GlcNAc. The procedure, abridged: as §1
Experiment [5] deals with GlcNAc(b1-3)Gal(b1-4)GlcNAc(b1-3)Gal(b1-4)GlcNAc(b1-2)[GlcNAc(b1-3)Gal(b1-4)GlcNAc(b1-3)Gal(b1-4)GlcNAc(b1-6)]Man(a1-6)[GlcNAc(b1-3)Gal(b1-4)GlcNAc(b1-3)Gal(b1-4)GlcNAc(b1-2)Man(a1-3)]Man(b1-4)GlcNAc(b1-4)[Fuc(a1-6)]GlcNAc. The procedure, abridged: as §1
Experiment [6] deals with GlcNAc(b1-3)Gal(b1-4)GlcNAc(b1-3)Gal(b1-4)GlcNAc(b1-3)Gal(b1-4)GlcNAc(b1-2)Man(a1-3)[GlcNAc(b1-3)Gal(b1-4)GlcNAc(b1-3)Gal(b1-4)GlcNAc(b1-3)Gal(b1-4)GlcNAc(b1-2)Man(a1-6)]Man(b1-4)GlcNAc(b1-4)GlcNAc. An outline of the steps:
as §1

In experiment [7] the test system is GlcNAc(b1-3)Gal(b1-4)GlcNAc(b1-3)Gal(b1-4)GlcNAc(b1-3)Gal(b1-4)GlcNAc(b1-2)[GlcNAc(b1-3)Gal(b1-4)GlcNAc(b1-3)Gal(b1-4)GlcNAc(b1-3)Gal(b1-4)GlcNAc(b1-6)]Man(a1-6)[GlcNAc(b1-3)Gal(b1-4)GlcNAc(b1-3)Gal(b1-4)GlcNAc(b1-3)Gal(b1-4)GlcNAc(b1-2)Man(a1-3)]Man(b1-4)GlcNAc(b1-4)[Fuc(a1-6)]GlcNAc. An outline of the steps: as §1
Experiment [8] concerns GlcNAc(b1-3)Gal(b1-4)GlcNAc(b1-3)Gal(b1-4)GlcNAc(b1-3)Gal(b1-4)GlcNAc(b1-3)Gal(b1-4)GlcNAc(b1-2)Man(a1-3)[GlcNAc(b1-3)Gal(b1-4)GlcNAc(b1-3)Gal(b1-4)GlcNAc(b1-3)Gal(b1-4)GlcNAc(b1-3)Gal(b1-4)GlcNAc(b1-2)Man(a1-6)]Man(b1-4)GlcNAc(b1-4)GlcNAc. An outline of the steps:
as §1

For experiment [9], the system named is GlcNAc(b1-3)Gal(b1-4)GlcNAc(b1-3)Gal(b1-4)GlcNAc(b1-3)Gal(b1-4)GlcNAc(b1-3)Gal(b1-4)GlcNAc(b1-2)[GlcNAc(b1-3)Gal(b1-4)GlcNAc(b1-3)Gal(b1-4)GlcNAc(b1-3)Gal(b1-4)GlcNAc(b1-3)Gal(b1-4)GlcNAc(b1-6)]Man(a1-6)[GlcNAc(b1-3)Gal(b1-4)GlcNAc(b1-3)Gal(b1-4)GlcNAc(b1-3)Gal(b1-4)GlcNAc(b1-3)Gal(b1-4)GlcNAc(b1-2)Man(a1-3)]Man(b1-4)GlcNAc(b1-4)[Fuc(a1-6)]GlcNAc. An outline of the steps: as §1

The subject of experiment [10] is GlcNAc(b1-3)Gal(b1-4)GlcNAc. The procedure, abridged:
as §1

Another experiment relates to Kdn(a2-3)Gal(b1-3)GlcNAc. The procedure, abridged: as §1
Experiment [11] has as its system GlcNAc(b1-3)Gal(b1-4)GlcNAc(b1-3)Gal(b1-4)GlcNAc(b1-2)Man(a1-3)[GlcNAc(b1-3)Gal(b1-4)GlcNAc(b1-3)Gal(b1-4)GlcNAc(b1-2)Man(a1-6)]Man(b1-4)GlcNAc(b1-4)GlcNAc. An outline of the steps: as §1
Experiment [12] has as its system GlcNAc(b1-3)Gal(b1-4)GlcNAc(b1-6)[GlcNAc(b1-3)Gal(b1-3)]GalNAc. The procedure, abridged: as §1
In experiment [13] the test system is GlcNAc(b1-4)Gal(b1-4)GlcNAc. The procedure, abridged:
as §1

The subject of the next experiment is GlcNAc(b1-3)Gal(b1-4)Glc. An outline of the steps: as §1
The next experiment relates to GlcNAc(b1-3)GalNAc. The procedure, abridged:
as §1

The subject of the next experiment is GlcNAc(b1-6)GalNAc. The procedure, abridged: as §1
For experiment [14], the system named is GlcNAc(b1-3)[GlcNAc(b1-6)]GalNAc. An outline of the steps:
as §1

Experiment [15] has as its system GlcNAc(b1-4)GlcNAc(b1-4)GlcNAc(b1-4)GlcNAc(b1-4)GlcNAc. The procedure, abridged: as §1
A further experiment relates to GlcNAc(b1-4)GlcNAc. An outline of the steps:
as §1

This excerpt belongs to a sample that is enriched for the strongest signals.

Data on 10 substances can be found in the supplement of paper PMC8728848.

Consider Wza (Escherichia coli), P0A930, for which the figures for the “glycan array binding signal (z-score)” value in [1] and in experiment [2] were 0.119 and 3.12, respectively.

Consider “SiiE (Salmonella typhimurium), A0A0H3NVH0”, for which the “glycan array binding signal (z-score)” value in experiment [1] turned out to be 3.14.

As to AgI/IIC123-GFP (Streptococcus mutans), the “glycan array binding signal (z-score)” value was -0.127 in experiment [3]; 0.224 in experiment [4]; 5.15 in experiment [5]; 3.88 in [6]; 9 in experiment [7]; -0.201 in experiment [8]. Besides, the “glycan array binding signal (z-score)” value in experiment [9] was 7.4; in experiment [10], -0.479; with Kdn(a2-3)Gal(b1-3)GlcNAc, -0.106.

LcI (Legionella pneumophila): the “glycan array binding signal (z-score)” value in experiment [11] was 3.83; in [12], -0.064; in [13], 4.

Actinohivin (Actinomycete K97): in experiment [5], the “glycan array binding signal (z-score)” value was 0.545.

On to “AgI/II Vhelical-GFP (Streptococcus mutans)”, for which the “glycan array binding signal (z-score)” value in experiment [6] is 0.722.

Regarding Epa22, the “glycan array binding signal (z-score)” value in the experiment on GlcNAc(b1-3)Gal(b1-4)Glc was -0.695; in the experiment on GlcNAc(b1-3)GalNAc, -0.435.

As to GspB (Streptococcus gordonii), Q939N5, the entries for the “glycan array binding signal (z-score)” value (in experiment [2]; in the experiment on GlcNAc(b1-6)GalNAc) were -0.418 and -0.73, respectively.

On to BambL (Burhholderia ambifaria), Q0B4G1, for which the “glycan array binding signal (z-score)” value in [14] is -0.313; in [15], -0.314.

As for “SpGH101 (Streptococcus pneumoniae), Q8DR60”, the “glycan array binding signal (z-score)” value in the experiment with GlcNAc(b1-4)GlcNAc was -0.14.
